Experimental data published in the supplement of paper PMC10849652.
Targets with a hit are over-represented here; the source holds about 8,800 in all. About 0.5% of all pairs of compound and target were hits.

Tests used:
Assay in all cases: log2 fold change, soluble protein after heating vs DMSO (PISA); higher = thermal stabilisation; K562 lysate, 10 uM; active = over 0.2 and 3.5 SD of the protein, either way, in both replicates (recomputed)
[1] = compound: CN1CC[C@H](c2c(O)cc(O)c3c(=O)cc(-c4ccccc4Cl)oc23)[C@H](O)C1 [alvocidib]
How it was run: (§1)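 Thermal stability, expressed as log-two fold change relative to solvent controls, is given from duplicates. Crude K562 extract in PBS pH 7.4 with 1 mM MgCl2, at 1 mg/mL protein, was treated with 10 μM compound for 30 min and heated in aliquots for 3 min across 48°C-58°C. After pooling, adjustment to 0.5% NP-40 at 4°C and centrifugation at 21,000xg for 90 min, supernatant protein was measured by TMTpro 16plex LC-MS/MS with channel sums equalised.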

[2] = compound: CN1CCc2c(c3ccccc3n2Cc2ccc(C(=O)NO)cc2)C1 [Tubastatin A]
How it was run: as §1

[3] = compound: CNC(=O)C1=CC=CC=C1NC2=NC(=NC=C2Cl)NC3=C(C=C(C=C3)N4CCOCC4)OC
How it was run: as §1

[4] = compound: CNC(=O)c1ccc(Nc2ncc(C(F)(F)F)c(NCc3nccnc3N(C)S(C)(=O)=O)n2)cc1 [defactinib]
How it was run: as §1

[5] = compound: CNc1nc(-c2ccc3c(N)n[nH]c3c2)cc(N2C[C@@H](C(=O)NC3CCCCC3)CC[C@H]2C)n1
How it was run: as §1

[6] = compound: COC(=O)N[C@@H](C)CNc1nccc(-c2cn(C(C)C)nc2-c2cc(Cl)cc(NS(C)(=O)=O)c2F)n1 [encorafenib]
How it was run: as §1

[7] = compound: COC(=O)[C@H](CCSC)NC(=O)C1=C(C=C(C=C1)NC[C@H](CS)N)C2=CC=CC=C2
How it was run: as §1

[8] = compound: COc1cc(Nc2ncc3c(n2)-c2ccc(Cl)cc2C(c2c(F)cccc2OC)=NC3)ccc1C(=O)O [alisertib]
How it was run: as §1

[9] = compound: COc1cc2nc(-c3cc(F)ccc3O)nc(N[C@@H]3CNC[C@H]3C(C)(C)O)c2cc1OC
How it was run: as §1

[10] = compound: COc1cc2ncnc(Nc3ccc(F)c(Cl)c3)c2cc1OCCCN1CCOCC1 [gefitinib]
How it was run: as §1

[11] = compound: CS(=O)(=O)CCNCc1ccc(-c2ccc3ncnc(Nc4ccc(OCc5cccc(F)c5)c(Cl)c4)c3c2)o1 [lapatinib]
How it was run: as §1

[12] = compound: CS(=O)(=O)N1CCN(Cc2cc3nc(-c4cccc5[nH]ncc45)nc(N4CCOCC4)c3s2)CC1 [pictilisib]
How it was run: as §1

[13] = compound: C[C@@H](Oc1cc(-c2cnn(C3CCNCC3)c2)cnc1N)c1c(Cl)ccc(F)c1Cl [crizotinib]
How it was run: as §1

[14] = compound: C[C@H](C1=CC=C(C=C1)C(=O)NC2=C3C=CNC3=NC=C2)N
How it was run: as §1

[15] = compound: C[C@H](Nc1ncnc2nc[nH]c12)c1cc2cccc(Cl)c2c(=O)n1-c1ccccc1 [duvelisib]
How it was run: as §1

[16] = compound: Cc1cc(Nc2cc(CN3CCOCC3)c3nc(C)c(Cc4ccc(Cl)cc4F)n3n2)n[nH]1 [gandotinib]
How it was run: as §1

[17] = compound: Cc1cc(Nc2cc(N3CCN(C)CC3)nc(Sc3ccc(NC(=O)C4CC4)cc3)n2)n[nH]1 [tozasertib]
How it was run: as §1

[18] = compound: Cc1ccc(-n2nc(C(C)(C)C)cc2NC(=O)Nc2ccc(OCCN3CCOCC3)c3ccccc23)cc1 [doramapimod]
How it was run: as §1

[19] = compound: Cc1ccc(NC(=O)c2ccc(CN3CC[C@H](N(C)C)C3)c(C(F)(F)F)c2)cc1Nc1nccc(-c2cncnc2)n1 [bafetinib]
How it was run: as §1

[20] = compound: Cc1cccc(CC(=O)N2CCc3c2ccc(-c2cn(C)c4ncnc(N)c24)c3F)n1
How it was run: as §1

Measured: log2 fold change

FAM114A2 (UniProt Q9NRY5)
UniProt Q9NRY5, sequence (Q9NRY5 whole entry, looked up): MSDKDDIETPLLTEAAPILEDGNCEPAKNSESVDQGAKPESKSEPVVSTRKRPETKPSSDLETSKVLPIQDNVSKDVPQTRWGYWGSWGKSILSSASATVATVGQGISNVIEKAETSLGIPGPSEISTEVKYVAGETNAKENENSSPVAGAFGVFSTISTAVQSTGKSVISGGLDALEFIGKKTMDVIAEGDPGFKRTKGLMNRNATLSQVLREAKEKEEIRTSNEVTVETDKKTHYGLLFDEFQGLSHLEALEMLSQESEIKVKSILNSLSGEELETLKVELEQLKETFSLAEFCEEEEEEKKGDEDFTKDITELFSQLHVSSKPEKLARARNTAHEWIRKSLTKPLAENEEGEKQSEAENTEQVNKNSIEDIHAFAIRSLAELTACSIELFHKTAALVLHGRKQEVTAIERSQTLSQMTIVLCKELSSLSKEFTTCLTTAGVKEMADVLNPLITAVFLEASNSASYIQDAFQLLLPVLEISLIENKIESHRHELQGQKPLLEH
active: [16] 0.449
inactive: [1] 0.021 | [2] 0.134 | [3] 0 | [4] 0.032 | [5] 0.037 | [6] 0.219 | [7] 0.027 | [8] 0.127 | [9] 0.118 | [10] 0.073 | [11] 0.106 | [12] -0.013 | [13] 0.013 | [14] -0.023 | [15] 0.011 | [17] -0.108 | [18] -0.011 | [19] -0.121 | [20] 0.196

FIGNL1 (UniProt Q6PIW4)
UniProt Q6PIW4, sequence (Q6PIW4 whole entry, looked up): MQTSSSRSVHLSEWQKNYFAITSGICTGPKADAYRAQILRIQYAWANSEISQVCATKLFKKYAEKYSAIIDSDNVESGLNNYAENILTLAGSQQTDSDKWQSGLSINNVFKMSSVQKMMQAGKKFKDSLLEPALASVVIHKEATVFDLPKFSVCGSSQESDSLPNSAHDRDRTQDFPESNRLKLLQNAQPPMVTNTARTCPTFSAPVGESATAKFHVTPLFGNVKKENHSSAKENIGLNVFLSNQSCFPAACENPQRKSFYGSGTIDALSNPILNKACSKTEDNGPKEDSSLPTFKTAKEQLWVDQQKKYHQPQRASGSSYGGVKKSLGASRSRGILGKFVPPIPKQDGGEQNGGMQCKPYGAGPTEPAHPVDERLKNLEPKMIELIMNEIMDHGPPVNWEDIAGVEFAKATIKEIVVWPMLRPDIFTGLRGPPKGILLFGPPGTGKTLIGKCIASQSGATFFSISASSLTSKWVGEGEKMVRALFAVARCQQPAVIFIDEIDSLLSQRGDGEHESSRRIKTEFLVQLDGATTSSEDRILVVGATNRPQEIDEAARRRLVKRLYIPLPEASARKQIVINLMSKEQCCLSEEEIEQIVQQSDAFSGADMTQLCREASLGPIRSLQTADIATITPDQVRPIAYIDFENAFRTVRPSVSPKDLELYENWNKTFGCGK
inactive: [1] -0.018 | [2] -0.189 | [3] 0.014 | [4] 0.05 | [5] -0.018 | [6] 0.041 | [7] 0.069 | [8] -0.003 | [9] 0.005 | [10] 0.01 | [11] 0 | [12] -0.03 | [13] -0.078 | [14] -0.035 | [15] 0.002 | [16] -0.071 | [17] 0.003 | [18] -0.018 | [19] -0.024 | [20] 0.007

GAPDH (UniProt P04406)
inactive: [1] 0.01 | [2] 0.046 | [3] 0 | [4] 0.012 | [5] 0.018 | [6] -0.045 | [7] -0.006 | [8] -0.039 | [9] -0.001 | [10] -0.026 | [11] 0.005 | [12] -0.024 | [13] 0.066 | [14] 0.043 | [15] 0.003 | [16] -0.002 | [17] -0.005 | [18] -0.031 | [19] 0.055 | [20] -0.082

EIF1 (UniProt P41567)
UniProt P41567, sequence (P41567 whole entry, looked up): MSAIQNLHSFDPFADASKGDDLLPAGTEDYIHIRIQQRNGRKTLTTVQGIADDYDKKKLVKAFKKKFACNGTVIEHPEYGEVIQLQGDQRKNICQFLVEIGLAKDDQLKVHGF
active: [10] -0.247
inactive: [1] -0.033 | [2] 0.084 | [3] -0.039 | [4] -0.013 | [5] -0.02 | [6] -0.017 | [7] -0.032 | [8] -0.006 | [9] 0.005 | [11] 0.053 | [12] 0.016 | [13] 0.002 | [14] -0.051 | [15] 0.044 | [16] 0.068 | [17] -0.008 | [18] -0.092 | [19] 0.052 | [20] 0.021

ECH1 (UniProt Q13011)
active: [2] 0.309
inactive: [1] 0.017 | [3] -0.028 | [4] 0.004 | [5] -0.004 | [6] -0.033 | [7] -0.024 | [8] -0.01 | [9] 0.047 | [10] -0.001 | [11] -0.035 | [12] -0.008 | [13] -0.03 | [14] -0.089 | [15] 0.016 | [16] 0.005 | [17] 0.178 | [18] -0.008 | [19] 0.091 | [20] 0.028

GFPT1 (UniProt Q06210)
inactive: [1] 0.022 | [2] -0.075 | [3] 0.011 | [4] 0.01 | [5] 0.012 | [6] -0.012 | [7] 0.134 | [8] 0.005 | [9] 0.007 | [10] -0.013 | [11] -0.001 | [12] -0.026 | [13] -0.033 | [14] 0.009 | [15] -0.002 | [16] -0.066 | [17] -0.013 | [18] -0.001 | [19] -0.031 | [20] 0.007

FECH isoform 2 (UniProt P22830)
UniProt P22830, sequence (P22830 whole entry, looked up): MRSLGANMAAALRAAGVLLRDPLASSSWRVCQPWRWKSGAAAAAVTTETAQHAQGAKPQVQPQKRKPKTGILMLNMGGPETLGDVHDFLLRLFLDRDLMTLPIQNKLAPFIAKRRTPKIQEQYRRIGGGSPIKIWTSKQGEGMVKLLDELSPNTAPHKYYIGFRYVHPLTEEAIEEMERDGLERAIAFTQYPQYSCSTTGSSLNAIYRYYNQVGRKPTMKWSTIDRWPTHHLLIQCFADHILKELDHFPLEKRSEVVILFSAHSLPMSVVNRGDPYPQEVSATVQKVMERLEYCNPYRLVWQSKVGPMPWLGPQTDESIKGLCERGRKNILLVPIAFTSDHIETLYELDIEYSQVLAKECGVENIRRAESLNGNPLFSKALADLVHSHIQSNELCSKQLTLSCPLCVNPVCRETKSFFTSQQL
inactive: [1] 0.028 | [2] -0.123 | [3] 0.485 | [4] -0.056 | [5] 0.664 | [6] -0.064 | [7] -0.091 | [8] -0.191 | [9] 0.225 | [10] 0.503 | [11] -0.099 | [12] 0.64 | [13] 0.027 | [14] -0.12 | [15] -0.022 | [16] 0.418 | [17] 0 | [18] -0.015 | [19] 0.557 | [20] -0.036

EIF2AK2 (UniProt P19525)
inactive: [1] 0.004 | [2] -0.099 | [3] 0.091 | [4] 0.049 | [5] 0.083 | [6] 0.087 | [7] 0.153 | [8] 0.003 | [9] 0.029 | [10] -0.055 | [11] -0.003 | [12] 0.03 | [13] 0.12 | [14] -0.061 | [15] -0.036 | [16] -0.022 | [17] -0.009 | [18] 0.011 | [19] -0.036 | [20] 0.022

FUBP3 (UniProt Q96I24)
UniProt Q96I24, sequence (Q96I24 whole entry, looked up): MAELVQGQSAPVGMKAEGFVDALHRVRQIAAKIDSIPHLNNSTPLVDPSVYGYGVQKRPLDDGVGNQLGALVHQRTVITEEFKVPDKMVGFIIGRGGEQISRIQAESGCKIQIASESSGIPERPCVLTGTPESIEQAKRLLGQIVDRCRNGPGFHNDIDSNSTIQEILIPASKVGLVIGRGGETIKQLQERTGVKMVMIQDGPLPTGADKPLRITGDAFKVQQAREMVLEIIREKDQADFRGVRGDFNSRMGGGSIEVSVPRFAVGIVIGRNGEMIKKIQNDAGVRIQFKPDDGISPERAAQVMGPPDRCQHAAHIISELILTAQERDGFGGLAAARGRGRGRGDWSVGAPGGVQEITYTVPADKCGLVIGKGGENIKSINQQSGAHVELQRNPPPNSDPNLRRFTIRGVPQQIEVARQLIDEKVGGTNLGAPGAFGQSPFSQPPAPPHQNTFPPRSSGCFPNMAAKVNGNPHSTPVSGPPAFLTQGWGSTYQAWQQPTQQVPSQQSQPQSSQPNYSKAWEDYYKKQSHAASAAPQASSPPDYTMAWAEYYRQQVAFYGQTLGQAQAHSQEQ
inactive: [1] 0.008 | [2] -0.101 | [3] -0.033 | [4] 0.005 | [5] -0.05 | [6] 0.065 | [7] -0.146 | [8] 0.048 | [9] 0.001 | [10] -0.033 | [11] 0.02 | [12] -0.109 | [13] 0.005 | [14] 0.036 | [15] -0.022 | [16] 0.019 | [17] 0.033 | [18] -0.034 | [19] -0.055 | [20] -0.05

EEF1AKMT4 (UniProt P0DPD7)
UniProt P0DPD7, sequence (P0DPD7 whole entry, looked up): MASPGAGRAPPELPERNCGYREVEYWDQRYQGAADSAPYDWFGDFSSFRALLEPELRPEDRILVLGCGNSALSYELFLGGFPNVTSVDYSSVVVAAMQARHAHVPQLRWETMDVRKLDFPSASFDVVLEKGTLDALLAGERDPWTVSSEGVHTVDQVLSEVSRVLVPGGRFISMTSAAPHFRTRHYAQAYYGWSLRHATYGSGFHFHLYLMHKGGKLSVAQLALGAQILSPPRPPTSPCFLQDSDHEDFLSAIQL
inactive: [1] -0.029 | [2] -0.027 | [3] 0.074 | [4] 0.03 | [5] 0.188 | [6] 0.042 | [7] 0.012 | [8] 0.037 | [9] 0.068 | [10] 0.004 | [11] -0.052 | [12] 0.009 | [13] -0.012 | [14] -0.046 | [15] -0.038 | [16] 0.067 | [17] -0.072 | [18] -0.038 | [19] -0.171 | [20] 0.193

FASTKD5 (UniProt Q7L8L6)
UniProt Q7L8L6, sequence (Q7L8L6 whole entry, looked up): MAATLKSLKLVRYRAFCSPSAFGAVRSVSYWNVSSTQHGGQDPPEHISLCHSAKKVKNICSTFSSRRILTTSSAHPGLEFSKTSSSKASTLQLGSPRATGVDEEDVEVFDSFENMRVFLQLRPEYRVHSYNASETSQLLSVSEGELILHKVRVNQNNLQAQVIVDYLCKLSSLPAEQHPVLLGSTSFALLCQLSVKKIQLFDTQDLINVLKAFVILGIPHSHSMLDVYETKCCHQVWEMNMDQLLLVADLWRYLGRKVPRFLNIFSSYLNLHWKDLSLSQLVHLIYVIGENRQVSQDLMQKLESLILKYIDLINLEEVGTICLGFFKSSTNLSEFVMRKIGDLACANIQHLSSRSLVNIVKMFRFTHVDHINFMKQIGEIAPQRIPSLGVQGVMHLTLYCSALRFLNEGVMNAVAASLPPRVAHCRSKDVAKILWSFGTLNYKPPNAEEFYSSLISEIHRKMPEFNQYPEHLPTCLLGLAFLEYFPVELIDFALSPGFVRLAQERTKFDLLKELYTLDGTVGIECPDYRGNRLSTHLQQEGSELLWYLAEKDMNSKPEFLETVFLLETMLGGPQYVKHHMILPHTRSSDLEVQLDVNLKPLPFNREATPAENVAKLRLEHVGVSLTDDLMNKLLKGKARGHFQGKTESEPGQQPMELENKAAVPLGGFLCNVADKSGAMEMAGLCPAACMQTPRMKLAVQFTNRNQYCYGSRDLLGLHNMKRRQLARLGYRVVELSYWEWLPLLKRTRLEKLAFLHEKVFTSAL
inactive: [1] 0.024 | [2] -0.11 | [3] 0.03 | [4] 0.011 | [5] -0.017 | [6] 0.064 | [7] 0.135 | [8] 0.002 | [9] 0.072 | [10] -0.018 | [11] -0.025 | [12] 0.085 | [13] -0.075 | [14] 0.089 | [15] -0.042 | [16] -0.193 | [17] 0.056 | [18] 0.036 | [19] 0.169 | [20] -0.056

GCN1 (UniProt Q92616)
inactive: [1] 0.036 | [2] -0.181 | [3] 0.001 | [4] 0.037 | [5] -0.023 | [6] 0.014 | [7] 0.147 | [8] 0.023 | [9] 0.006 | [10] -0.004 | [11] -0.034 | [12] -0.027 | [13] -0.125 | [14] -0.002 | [15] 0.008 | [16] -0.121 | [17] 0.017 | [18] 0.019 | [19] -0.049 | [20] 0.053

FHOD1 (UniProt Q9Y613)
UniProt Q9Y613, sequence (Q9Y613 whole entry, looked up): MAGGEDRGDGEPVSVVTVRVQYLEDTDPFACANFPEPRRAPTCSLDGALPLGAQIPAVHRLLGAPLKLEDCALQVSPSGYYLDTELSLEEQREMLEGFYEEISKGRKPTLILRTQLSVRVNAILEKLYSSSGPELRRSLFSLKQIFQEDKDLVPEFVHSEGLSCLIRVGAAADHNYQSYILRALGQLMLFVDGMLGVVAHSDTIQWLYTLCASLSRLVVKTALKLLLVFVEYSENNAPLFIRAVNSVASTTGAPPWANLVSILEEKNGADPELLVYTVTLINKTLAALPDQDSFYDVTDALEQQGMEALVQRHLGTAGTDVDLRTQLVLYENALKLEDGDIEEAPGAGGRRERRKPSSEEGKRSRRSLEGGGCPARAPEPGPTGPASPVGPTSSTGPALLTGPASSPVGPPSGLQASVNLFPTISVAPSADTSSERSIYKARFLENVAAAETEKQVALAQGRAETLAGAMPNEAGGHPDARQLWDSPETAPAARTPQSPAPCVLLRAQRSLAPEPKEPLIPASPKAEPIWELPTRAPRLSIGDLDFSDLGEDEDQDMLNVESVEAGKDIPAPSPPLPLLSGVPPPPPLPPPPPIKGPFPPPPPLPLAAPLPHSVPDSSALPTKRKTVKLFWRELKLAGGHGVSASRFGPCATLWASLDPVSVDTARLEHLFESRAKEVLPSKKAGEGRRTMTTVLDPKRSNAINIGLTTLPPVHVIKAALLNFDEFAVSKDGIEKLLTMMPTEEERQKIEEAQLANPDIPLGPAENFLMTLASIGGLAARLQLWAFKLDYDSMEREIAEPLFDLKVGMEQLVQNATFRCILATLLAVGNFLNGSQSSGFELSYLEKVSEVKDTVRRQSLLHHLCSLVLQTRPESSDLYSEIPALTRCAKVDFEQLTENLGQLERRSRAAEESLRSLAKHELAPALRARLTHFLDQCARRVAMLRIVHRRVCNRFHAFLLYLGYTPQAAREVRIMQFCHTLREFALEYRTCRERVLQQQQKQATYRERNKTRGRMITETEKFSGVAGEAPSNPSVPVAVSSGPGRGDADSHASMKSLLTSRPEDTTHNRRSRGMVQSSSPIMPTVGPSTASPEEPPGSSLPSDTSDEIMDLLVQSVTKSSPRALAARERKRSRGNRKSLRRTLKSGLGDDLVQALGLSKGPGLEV
inactive: [1] -0.034 | [2] -0.129 | [3] 0.014 | [4] 0.033 | [5] 0.006 | [6] 0.021 | [7] 0.028 | [8] 0.011 | [9] 0.002 | [10] -0.013 | [11] -0.018 | [12] -0.011 | [13] -0.014 | [14] 0.017 | [15] -0.023 | [16] -0.141 | [17] 0.008 | [18] 0.045 | [19] -0.063 | [20] 0.035

FAU (UniProt E9PR30)
active: [14] 0.293
inactive: [1] 0.073 | [2] 0.02 | [3] -0.087 | [4] 0.003 | [5] 0.013 | [6] -0.04 | [7] 0.013 | [8] 0.035 | [9] -0.016 | [10] -0.044 | [11] -0.018 | [12] 0.02 | [13] -0.055 | [15] 0.047 | [16] -0.105 | [17] -0.027 | [18] 0.071 | [19] -0.019 | [20] -0.121

EHD2 (UniProt Q9NZN4)
inactive: [1] -0.012 | [2] -0.051 | [3] 0.055 | [4] 0.032 | [5] -0.037 | [6] 0.001 | [7] 0.246 | [8] -0.015 | [9] 0.071 | [10] -0.04 | [11] -0.047 | [12] -0.052 | [13] -0.033 | [14] 0.004 | [15] 0.026 | [16] -0.117 | [17] -0.004 | [18] 0.02 | [19] -0.063 | [20] 0.017

ECI2 (UniProt O75521)
UniProt O75521, sequence (O75521 whole entry, looked up): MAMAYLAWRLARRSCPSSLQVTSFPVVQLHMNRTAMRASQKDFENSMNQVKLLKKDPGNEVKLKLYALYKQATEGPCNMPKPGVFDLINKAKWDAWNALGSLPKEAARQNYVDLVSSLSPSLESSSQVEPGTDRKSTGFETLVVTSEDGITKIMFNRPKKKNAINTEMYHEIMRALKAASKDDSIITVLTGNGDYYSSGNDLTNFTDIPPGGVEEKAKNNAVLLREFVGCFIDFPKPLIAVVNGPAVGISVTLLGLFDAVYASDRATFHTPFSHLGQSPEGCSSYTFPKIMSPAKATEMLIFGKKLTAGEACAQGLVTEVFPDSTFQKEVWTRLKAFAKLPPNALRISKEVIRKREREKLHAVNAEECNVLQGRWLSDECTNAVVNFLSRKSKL
inactive: [1] -0.033 | [2] 0.054 | [3] -0.054 | [4] -0.038 | [5] 0.03 | [6] -0.006 | [7] -0.067 | [8] 0.004 | [9] -0.008 | [10] 0.011 | [11] -0.022 | [12] -0.017 | [13] 0.032 | [14] -0.002 | [15] 0.004 | [16] -0.009 | [17] 0.03 | [18] 0.007 | [19] -0.002 | [20] 0.042
